D2 antagonist – antagonists of human D2 dopamine receptor | P14416 | HEK293 TREx D2 cells, calcium flux, dopamine EC80 | inhibition, % at 10 µM | 340,000 compounds, 2% hits; in the data active = inhibition above about 30%; inactive = below that, where a call was filed
Target sequence (P14416 whole entry, looked up): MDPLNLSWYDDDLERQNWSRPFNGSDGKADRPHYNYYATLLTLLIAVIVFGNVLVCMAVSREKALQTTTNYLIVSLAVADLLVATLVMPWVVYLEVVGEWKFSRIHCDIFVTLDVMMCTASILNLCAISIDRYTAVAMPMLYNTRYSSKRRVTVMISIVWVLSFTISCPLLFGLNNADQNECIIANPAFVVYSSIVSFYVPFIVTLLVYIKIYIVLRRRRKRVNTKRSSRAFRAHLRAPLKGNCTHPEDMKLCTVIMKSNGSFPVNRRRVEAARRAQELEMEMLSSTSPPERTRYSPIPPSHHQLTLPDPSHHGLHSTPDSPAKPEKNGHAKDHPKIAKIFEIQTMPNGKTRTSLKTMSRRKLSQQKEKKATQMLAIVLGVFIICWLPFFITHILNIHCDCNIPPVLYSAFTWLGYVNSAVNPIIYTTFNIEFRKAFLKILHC
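Measurement of antagonist activity uses fluorescent calcium dye in inducible HEK293 T-REx D2 cells: 10 s baseline, compound addition with 180 s read, EC80 dopamine addition with a further 180 s read.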
D2 ag-1 – activates the human D2 dopamine receptor | P14416 | HEK293 T-REx D2 cells, calcium flux agonist mode | activation, % at 2 µM | 340,000 compounds, 0.53% hits;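 active = activation over 3 SD above normal in the single-dose calcium agonist read, cut at about 30% in these data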
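In this primary screen, compounds producing a positive calcium signal within 180 s of addition to tetracycline-induced, force-coupled HEK293 Trex D2 cells are flagged; cells are dye-loaded with a no-wash calcium kit beforehand.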
D2 ag-2 – human D2 receptor agonism in beta-arrestin assay; P14416; DiscoveRx PathHunter D2 beta-arrestin, luminescence, 90 min; 100% = 57 uM dopamine signal; activation, % (no concentration beside the values); 360,000 compounds, 0.084% hits; AID 624465; in the data active = activation above about 40%; inconclusive = between about 15% and that limit
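Agonist mode: compounds alone added to overnight-plated D2 PathHunter cells for 90 min at 37 C, with 57 uM final dopamine (EC100) defining full response. Beta-arrestin recruitment detected by chemiluminescent reagent, read after 1 h at ambient temperature.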
D2 PAM-1 – positive allosteric modulators of human D2 dopamine receptor; P14416; DiscoveRx D2 beta-arrestin cells, luminescence, 90 min; 100% = 57 uM dopamine signal; potentiation, % (concentration not given with the values); 360,000 compounds, 0.23% hits; AID 624464; in the data active = potentiation above about 50%; inconclusive = mostly about 30% to 49%
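PathHunter D2 cells, attached overnight at 37 deg C, received compound in DMSO plus dopamine at EC20 (50 nM final) for 90 min at 37 deg C. Beta-arrestin recruitment was read as luminescence after 1 h with detection reagent at ambient temperature.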
D2 PAM-2 – positively modulates the human D2 dopamine receptor allosterically; HEK293 T-REx D2, calcium flux, EC20 dopamine potentiation; AID 485347; 340,000 compounds, 0.34% hits; potentiation, % at 10 µM; P14416;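 active = potentiation over 3 SD above the plate norm, cut at about 30% in these data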
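Tetracycline-induced Hek293 Trex D2 cells, force-coupled to calcium, loaded with no-wash calcium dye. Compound added with 180 s kinetic read for agonism, then EC20 dopamine and a further 180 s read for potentiation.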
Numbers stand for hits. Only some compounds are listed: those with a hit (about 2.4% of all), similar ones and a draw of the others.

For Cc1ccccc1OCC(=O)N/N=C/c1c(C)nn(-c2ccccc2)c1Cl the results were D2 antagonist inactive, D2 ag-1 inactive, D2 ag-2 inactive, D2 PAM-1 inactive and D2 PAM-2 inactive.
Cc1cccc2sc(N(Cc3cccnc3)C(=O)C3CCCCC3)nc12 was read as D2 ag-1 inactive.
`CCCCCn1c(CN2CCCCC2CC)nc2c1c(=O)n(C)c(=O)n2C` (centres undefined) gave D2 antagonist inactive, D2 ag-1 inactive, D2 ag-2 inactive, D2 PAM-1 inactive and D2 PAM-2 55.
Screening Cc1sc2nc(C3CC3)nc(SCC(=O)N3CCCc4ccccc43)c2c1C returned D2 antagonist inactive, D2 ag-1 inactive and D2 PAM-2 inactive.
`CN1CCN(C2=Cc3ccc(Cl)cc3Sc3ccc(F)cc32)CC1` gave D2 antagonist 103, D2 ag-1 inactive, D2 ag-2 inactive, D2 PAM-1 inactive and D2 PAM-2 inactive.
Screening CCCOc1ccc(C(=O)NC2CCSc3ccccc32)cc1 (centres undefined) returned D2 antagonist 36.0, D2 ag-1 inactive, D2 ag-2 inactive, D2 PAM-1 inactive and D2 PAM-2 inactive.
Screening O=C(O)c1ccc(NC(=O)c2ccc3c(c2)C(=O)N(c2ccccc2)C3=O)cc1 returned D2 antagonist inactive, D2 ag-1 inactive, D2 ag-2 inactive, D2 PAM-1 inactive and D2 PAM-2 inactive.
For CC(NC(=O)CN(C)CC(=O)Nc1ccccc1Br)c1ccccc1 (centres undefined) the results were D2 antagonist inactive, D2 ag-1 inactive, D2 ag-2 inactive, D2 PAM-1 inactive and D2 PAM-2 inactive.
`CN1CCN(Cc2nc(N)nc(Nc3ccc4c(c3)OCCO4)n2)CC1` gave D2 antagonist inactive, D2 ag-1 inactive, D2 ag-2 inactive, D2 PAM-1 inactive and D2 PAM-2 inactive.
`COc1ccc(NC(=O)CNS(=O)(=O)c2ccc(Cl)cc2)cc1` gave D2 antagonist inactive, D2 ag-1 inactive, D2 ag-2 inactive, D2 PAM-1 inactive and D2 PAM-2 45.
CN1CCN(CCC=C2c3ccccc3Sc3ccc(S(=O)(=O)N(C)C)cc32)CC1 was read as D2 antagonist 77, D2 ag-1 inactive, D2 ag-2 inactive, D2 PAM-1 inactive and D2 PAM-2 inactive.
For Cc1ccc[n+](C(C)C(=O)Nc2ccc([N+](=O)[O-])cc2C)c1 (centres undefined) the results were D2 antagonist inactive, D2 ag-1 inactive, D2 ag-2 inactive, D2 PAM-1 inactive and D2 PAM-2 inactive.
`COc1ccc(C(C)=O)cc1COC(=O)C1CC(=O)N(Cc2ccccc2)C1` (centres undefined) gave D2 antagonist inactive, D2 ag-1 inactive, D2 ag-2 inactive, D2 PAM-1 54 and D2 PAM-2 inactive.
CCn1c(SCC(=O)NCc2ccc3c(c2)OCO3)nnc1-c1c[nH]c2ccccc12 was read as D2 antagonist inactive, D2 ag-1 inactive, D2 ag-2 inactive, D2 PAM-1 inactive and D2 PAM-2 34.
S=c1[nH]nc(Cc2c[nH]c3ccccc23)o1 was read as D2 antagonist 41, D2 ag-1 inactive, D2 ag-2 inactive, D2 PAM-1 inactive and D2 PAM-2 inactive.
For NC(N)=NC(N)=Nc1cccc2ccccc12 the results were D2 antagonist inactive, D2 ag-1 inactive, D2 ag-2 inactive, D2 PAM-1 inactive and D2 PAM-2 inactive.
Screening COc1ccc(C(=O)NCCSCc2ccc(C)cc2)cc1 returned D2 antagonist inactive, D2 ag-1 inactive, D2 ag-2 inactive, D2 PAM-1 inactive and D2 PAM-2 inactive.
Screening CCN(C(=O)c1cnc(N2CCN(c3ncccn3)CC2)c2ccccc12)c1cccc(Cl)c1 returned D2 antagonist 46.5, D2 ag-1 inactive, D2 ag-2 inactive, D2 PAM-1 inactive and D2 PAM-2 inactive.
`CC(C)c1ccc(NC(=O)C2CCN(S(=O)(=O)c3ccc4c(c3)NC(=O)CO4)CC2)cc1` gave D2 antagonist inactive, D2 ag-1 inactive, D2 ag-2 inactive, D2 PAM-1 inactive and D2 PAM-2 inactive.
For CC1CCN(CCOc2ccc(Cl)c(Cl)c2)CC1 the results were D2 antagonist 84, D2 ag-1 inactive, D2 ag-2 inactive, D2 PAM-1 inactive and D2 PAM-2 inactive.
CC(C)CC(=O)Nc1ccc(S(=O)(=O)N2CCCC2)cc1 was read as D2 antagonist inactive, D2 ag-1 inactive, D2 ag-2 inactive, D2 PAM-1 inactive and D2 PAM-2 inactive.
Cc1ccc(NS(=O)(=O)c2cc(Br)cnc2N)cc1C was read as D2 antagonist inactive, D2 ag-1 inactive, D2 ag-2 inactive, D2 PAM-1 inactive and D2 PAM-2 inactive.
CSc1ccc(CN2CCCC(CO)(Cc3ccccc3)C2)cc1 (centres undefined) was read as D2 antagonist 51, D2 ag-1 inactive, D2 ag-2 inactive, D2 PAM-1 inactive and D2 PAM-2 inactive.
`COc1ccc(NC(=O)CCN2C(=O)c3ccc([N+](=O)[O-])cc3C2=O)c(OC)c1` gave D2 antagonist inactive, D2 ag-1 inactive, D2 ag-2 inconclusive, D2 PAM-1 56 and D2 PAM-2 inactive.
For CSCCC(NC(=O)c1ccco1)C(=O)N1CCCC(C(F)(F)F)C1 (centres undefined) the results were D2 antagonist 31, D2 ag-1 inactive, D2 ag-2 inactive, D2 PAM-1 inactive and D2 PAM-2 inactive.
Screening Cc1onc(-c2ccccc2)c1C(=O)OCCOc1ccccc1F returned D2 antagonist 38, D2 ag-1 inactive, D2 ag-2 inactive, D2 PAM-1 inactive and D2 PAM-2 inactive.
`CCOc1ccc(-c2c(C(=O)N/N=C(\C)c3cccs3)nnn2-c2nonc2N)cc1` gave D2 antagonist inactive, D2 ag-1 inactive, D2 ag-2 inactive, D2 PAM-1 inactive and D2 PAM-2 74.
For O=C(C1CC1)N1CCc2cc(Br)cc(S(=O)(=O)NCCCN3CCCC3)c21 the results were D2 antagonist 39, D2 ag-1 inactive, D2 ag-2 inactive, D2 PAM-1 inactive and D2 PAM-2 inactive.
For CSCCC(NC(=O)c1ccccc1)C(=O)Nc1ccncc1 (centres undefined) the results were D2 antagonist inactive, D2 ag-1 inactive, D2 ag-2 inactive, D2 PAM-1 inactive and D2 PAM-2 inactive.
`CCOC(=O)CC1C(=O)NCCN1c1nc2c(C)cccn2c(=O)c1/C=C1\SC(=S)N(CC(C)C)C1=O` (centres undefined) gave D2 antagonist inactive, D2 ag-1 33 and D2 PAM-2 inactive.
`O=C(NC1CCN(C(=S)Nc2ccccc2)CC1)C1CCCCC1` gave D2 antagonist inactive, D2 ag-1 inactive, D2 ag-2 inactive, D2 PAM-1 inactive and D2 PAM-2 inactive.
CCCn1c(C)cc(/C=C(\C#N)C(=O)OCC(=O)Nc2cccc(OC)c2)c1C was read as D2 antagonist inactive, D2 ag-1 inactive, D2 ag-2 inactive, D2 PAM-1 inactive and D2 PAM-2 inactive.

Screening data from PubChem.
